Bioassay records (PubChem BioAssay)
This is a sample that favours compounds with a hit; in the whole collection about 3.4% have one here.
PP5 inh: inhibitors of human protein phosphatase 5 (PP5); P53041; inhibition, % at 6.7 µM; hit rate 0.18% among 320,000; AID 1987; purified PP5c, OMFP substrate fluorescence;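 active = inhibition above the campaign's mean inhibition across all tested compounds plus 3 SD, cut at about 9.5% in these data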
PAFAH1B3 FP inh: inhibitors of human PAFAH1B3; Q15102; recombinant PAFAH1B3, FP-rhodamine probe, fluorescence polarization; inhibition, % at 3.39 µM; hit rate 0.28% among 340,000; AID 492972;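 active = inhibition above the screen-wide average of all tested compounds plus 3 SD, cut at about 25% in these data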
pPAFAH FP inh: pPAFAH (human) enzyme inhibition | hit rate 1.5% among 330,000 | inhibition, % at 3.39 µM | AID 463082 | Q13093 | recombinant pPAFAH, FP-rhodamine probe fluorescence polarization;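 active = inhibition above the mean inhibition across the screen plus 3 SD, cut at about 25% in these data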;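 also: inhibitors block binding of the rhodamine activity-based probe so polarization drops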
Target sequence (Q13093 whole entry, looked up): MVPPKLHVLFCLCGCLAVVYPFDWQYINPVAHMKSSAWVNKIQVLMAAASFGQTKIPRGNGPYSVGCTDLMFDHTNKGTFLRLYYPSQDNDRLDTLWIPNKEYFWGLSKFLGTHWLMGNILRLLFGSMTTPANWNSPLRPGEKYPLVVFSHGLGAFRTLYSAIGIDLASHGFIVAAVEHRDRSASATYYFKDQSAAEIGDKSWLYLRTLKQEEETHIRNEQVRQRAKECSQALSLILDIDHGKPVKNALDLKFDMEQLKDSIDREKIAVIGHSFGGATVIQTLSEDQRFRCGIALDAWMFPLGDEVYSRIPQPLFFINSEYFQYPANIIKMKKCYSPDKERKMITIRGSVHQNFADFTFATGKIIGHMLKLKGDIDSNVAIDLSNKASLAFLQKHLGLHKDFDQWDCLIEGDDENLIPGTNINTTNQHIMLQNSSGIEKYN
PP1 inh: counter-screen for PP5 inhibitors: inhibitors of human PP1-alpha; P62136; purified PP1alpha, OMFP fluorescence; hit rate 0.9% among 320,000; inhibition, % at 6.7 µM;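 active = inhibition above the mean inhibition of all tested compounds plus 3 SD, computed separately for each screening campaign, cut at about 15% in these data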
PAFAH2 FP inh: PAFAH2 (human) inhibition; Q99487; recombinant PAFAH2, FP-rhodamine activity probe, fluorescence polarization; inhibition, % at 3.39 µM; hit rate 0.99% among 340,000; AID 492956;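 active = inhibition above the mean over all tested compounds plus 3 SD, cut at about 30% in these data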;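 also: inhibitors block probe labeling of enzyme so polarization drops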
PAFAH1B2 inh: inhibitors of human PAFAH1B2 | P68402 | recombinant PAFAH1B2, FP-rhodamine activity probe, fluorescence polarization | inhibition, % at 3.39 µM | hit rate 1.2% among 340,000 | AID 492953;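 active = inhibition above the mean of all tested compounds plus 3 SD, cut at about 24% in these data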
Target sequence (P68402 whole entry, looked up): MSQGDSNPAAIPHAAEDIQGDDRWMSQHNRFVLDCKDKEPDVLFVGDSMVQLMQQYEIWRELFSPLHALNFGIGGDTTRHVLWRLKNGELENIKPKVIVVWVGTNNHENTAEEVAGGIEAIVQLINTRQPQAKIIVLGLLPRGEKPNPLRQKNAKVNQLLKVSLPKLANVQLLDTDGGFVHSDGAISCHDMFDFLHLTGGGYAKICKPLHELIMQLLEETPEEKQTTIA
Each line names hits and unclear results; the compound was inactive in the other large screens.

Cc1ccc(C(=O)N2CCCC(CCC(=O)N3CCN(c4ccccn4)CC3)C2)s1 (configuration not stated)	pPAFAH FP inh 30
N#CCC(=O)Nc1ccc(C(=O)OCC(=O)c2ccc3c(c2)NC(=O)CO3)cc1	PP1 inh 16
Cc1ccc(C)c(OCCC(=O)OCC(=O)NCc2ccc(F)cc2)c1	pPAFAH FP inh 30
CNC(=O)COc1coc(CN2CCN(c3cccc(Cl)c3)CC2)cc1=O	none
O=S(=O)(Cc1ccc(Cl)cc1)Oc1ccc(Cl)cc1	PAFAH1B2 inh 25 (no result: PP5 inh, pPAFAH FP inh, PP1 inh)
N#C/C(=N\Nc1cccc(Cl)c1)C(=O)c1ccccc1	pPAFAH FP inh 26
CN(C)c1ccc(NC(=O)c2ccc(COc3cccc(Cl)c3)o2)cc1	pPAFAH FP inh 27
CC1=C(C#N)C(=O)N(C2CCS(=O)(=O)C2)C(=O)/C1=C\c1ccco1 (configuration not stated)	pPAFAH FP inh 92.9, PP1 inh 35.2 (no result: PAFAH1B3 FP inh, PAFAH2 FP inh, PAFAH1B2 inh)
CCCCNC(=O)c1ccc(CS(=O)(=O)Cc2ccccc2F)o1	pPAFAH FP inh 25
CCOC(=O)c1ccc(/[N+]([O-])=C/c2ccccc2)cc1	none
O=C(COC(=O)CCC1CCCC1)NCc1ccc(Cl)cc1	pPAFAH FP inh 29.6
Nn1c(SCc2ccccc2)nc2ccccc21	none
CC1(C)Cc2noc(N)c2C(C)(C)N1OC(=O)c1ccccc1	none
Cc1ccc(N=C2S/C(=C\c3cn(CC(=O)O)c4ccccc34)C(=O)N2C)cc1	pPAFAH FP inh 26
Cn1c(NCCCO)nc2c(c1=O)C1(CCCCC1)Cc1ccccc1-2	none
CCc1cccc(Nc2cnn(C34C[C@@H]5C[C@@H](CC(CC(=O)O)(C5)C3)C4)c(=O)c2Cl)c1	PAFAH1B2 inh 32
Cc1cccc(N2CCN(S(=O)(=O)c3ccc4[nH]c(=O)ccc4c3)CC2)c1C	PP1 inh 16
CC(/C=C/c1ccco1)=N\NC(=O)c1cc(Cl)ccc1O	pPAFAH FP inh 31.6
CCOc1cc(-c2nn3cnnc3s2)cc(OCC)c1OCC	pPAFAH FP inh 28
COc1ccc(COC(=O)c2cccc(S(=O)(=O)N3CCN(C(C)=O)CC3)c2)cc1F	none
COc1ccc(C2C(C#N)=C(N)Oc3c2ccc2cccnc32)cc1OC (configuration not stated)	none
COCCN(C(=O)c1snc(C(N)=O)c1N)C(C(=O)NC1CCCCC1)c1ccc(F)cc1 (configuration not stated)	none
Cc1cccc(COc2ccc(/C=C3/C(=O)N(C)C(=S)N3C)cc2)c1	none
NC(=O)CC(NC(=O)Cc1cccc2ccccc12)c1ccc(NCC2CC2)c([N+](=O)[O-])c1 (configuration not stated)	none
CCC(C)C(NC(=O)OCc1ccccc1)C(=O)OCN1C(=O)c2ccccc2C1=O (configuration not stated)	pPAFAH FP inh 32.7
Nc1ccc(C(=O)OCCc2ccccc2)cc1	none
Cn1cccc1/C=N\NC(=O)C1COc2ccc(C(C)(C)C)cc2O1 (configuration not stated)	none
O=C(COC(=O)Cc1ccc(Br)cc1)Nc1ccc(Cl)cn1	pPAFAH FP inh 25 (no result: PP5 inh, PP1 inh)
CC(C)(C)c1ccc2c(c1)OC(C(=O)N/N=C/c1ccc([N+](=O)[O-])o1)CO2 (configuration not stated)	pPAFAH FP inh 28 (no result: PAFAH1B3 FP inh, PAFAH2 FP inh, PAFAH1B2 inh)
Cc1cc(-c2ccc(S(=O)(=O)N(C)Cc3ccccc3)cc2)on1	none
CCOCCCNC(=O)c1ccc(CS(=O)(=O)Cc2cccc(C)c2)o1	none
CC(=O)N1CCOc2ccc(S(=O)(=O)NCCc3ccc(C)cc3)cc21	PAFAH1B2 inh 32.3
Cc1ccc(NC(=O)COC(=O)CCc2ccc(S(=O)(=O)N3CCOCC3)cc2)cc1C	none
CC(=O)Nc1cccc(-c2cc(-c3c(Cl)cccc3Cl)no2)c1	pPAFAH FP inh 28
CCC1(c2ccc(F)cc2)NC(=O)N(CC(=O)Nc2cccnc2Cl)C1=O (configuration not stated)	none
CCOc1ccc(OCCC(=O)OCC(=O)NCc2ccccc2)cc1	pPAFAH FP inh 32
O=C(Nc1ccccc1C(=O)NC1CC1)c1ccc([N+](=O)[O-])o1	none (no result: PP5 inh, pPAFAH FP inh, PP1 inh)
CC(=O)Nc1cccc(/C(C)=N/Nc2ccc(S(=O)(=O)Nc3ccccc3C(=O)O)cc2[N+](=O)[O-])c1	PAFAH2 FP inh 38, PAFAH1B2 inh 33 (no result: PP5 inh, pPAFAH FP inh, PP1 inh)
CCOC(=O)C(CC(=O)O)=C(c1ccccc1)c1ccccc1	PAFAH1B2 inh 32
Cc1cccc(NC(=O)c2ccc(NS(=O)(=O)c3cccc4cccnc34)cc2)c1	none (no result: PP5 inh, pPAFAH FP inh, PP1 inh)
COC(=O)C(=N/Nc1ccccc1C(=O)OC)/C(C)=N/O	none
O=C(COC(=O)CCSc1ccccc1)Nc1ccc(F)cc1Cl	none
CCOC(=O)N1CCN(C(=O)COC(=O)Cc2ccc(Cl)cc2)CC1	pPAFAH FP inh 34
COc1ccc(S(=O)(=O)N2CCCCC2)cc1C(=O)N1CCCC1	none (no result: PP5 inh, pPAFAH FP inh, PP1 inh)
Cc1ccc(S(=O)(=O)N2CCC(=O)N(CCOCc3ccc(Cl)cc3)CC2)cc1	pPAFAH FP inh 31.7
Cc1cc(C(=O)N/N=C(\CCC(=O)O)c2cccs2)c2ccccc2n1	none
COc1ccccc1Cc1noc(-c2cc(Cl)ccc2OC)n1	pPAFAH FP inh 29
CCc1nc2ccc(C(=O)NCCc3ccco3)cc2nc1CC	none
N#CC1(C#N)CC(C=O)=C(N)C1(C#N)CC(=O)C12CC3CC(CC(C3)C1)C2 (configuration not stated)	PAFAH1B2 inh 31.1
CNC(=O)COC(=O)c1ccc(NC(=O)CC#N)cc1	none
CN(C)C(CNC(=O)c1cccc(S(=O)(=O)N2CCN(c3ccc(F)cc3)CC2)c1)c1ccccc1 (configuration not stated)	none (no result: PP5 inh, pPAFAH FP inh, PP1 inh)
N#Cc1c(-c2ccccc2)nc(SCC(=O)Nc2ccccc2F)[nH]c1=O	none
COc1cc(/C=C2/C(=N)N3N=C(CC(=O)N4CCOCC4)SC3=NC2=O)ccc1OCc1ccc(F)cc1	none
CCC(C)(C)C1CCC2(CC1)NC(=O)N(CC(=O)NCCOc1ccccc1)C2=O (configuration not stated)	PAFAH1B2 inh 28
C(=C\c1ccco1)/c1ccc2ccccc2n1	pPAFAH FP inh 26 (no result: PAFAH1B3 FP inh, PAFAH2 FP inh, PAFAH1B2 inh)
CCOC(=O)C1CCN(C(=O)COC(=O)c2cccc(NS(=O)(=O)c3ccccc3)c2)CC1	none (no result: PP5 inh, pPAFAH FP inh, PP1 inh)
c1ccc(-c2nc(-c3ccco3)n3ccccc23)cc1	pPAFAH FP inh 25
COc1cc(OC)cc(C(=O)NNC(=O)CCNS(=O)(=O)c2ccc(Br)cc2)c1	none (no result: PP5 inh, PP1 inh)
Cc1ccc(NC(=S)N(Cc2ccc(Cl)cc2)Cc2ccc(C(=O)O)cc2)cc1Cl	PP1 inh 17.3
Cc1ccc(C2(SCC(N)C(=O)O)c3ccccc3-c3ccccc32)cc1 (configuration not stated)	none (no result: PP5 inh, pPAFAH FP inh, PP1 inh)
CCOc1ccc(C=NNc2ccc(S(=O)(=O)Nc3ccccc3C(=O)O)cc2[N+](=O)[O-])cc1OC	pPAFAH FP inh 25 (no result: PP5 inh, PP1 inh)
